Screens from PubChem BioAssay.
SMN2 splice enh: enhancers of SMN2 splice variant expression; Potency, µM (series often up to 46.1 µM), for inactives: top-dose activity change, positive = activation, actives largely listed as activators; actives 2.8% (n = 210,000); HEK293 SMN2-luciferase splicing reporter, luminescence, 30-36 h; further: % of control where 0% means no effect; nearly all actives have a fitted effect of over 55% in size
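qHTS luciferase splicing reporter: luminescence rises when SMN2 exon 7 is included in transfected HEK293 cells. Compound exposure lasted 30-36 h at 37C, with 4.5 mM final sodium butyrate as control, followed by a ONE-Glo read.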
NPC1 promoter act: activators of NPC1 promoter | Potency, µM (series often up to 9.22 µM), for the others: at the highest dose activation, actives largely listed as activators | actives 2.4% (n = 320,000) | Huh7 NPC1 promoter luciferase reporter, 24 h; further: % of control where 0% means no effect; nearly all actives have a fitted effect of over 60% in size
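Luciferase expression driven by the NPC1 promoter was measured in stably transfected Huh7 cells after a 24 h compound incubation, using a luciferase reagent and a luminescence read.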
Rab9 prom act: activators of Rab9 promoter | Huh7 Rab9 promoter-luciferase reporter, luminescence, 24 h | Potency, µM (highest dose often 9.22 µM), for inactives: at the top dose activation, negative = inhibition, actives largely listed as activators | actives 2.8% (n = 320,000) | AID 485297; further: % of control where 0% means no effect; nearly all actives have a fitted effect of over 60% in size
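Using Huh7 cells stably transfected with Rab9 promoter–luciferase, compounds were incubated 24 h at 37 °C, 5% CO2; luciferase luminescence was read 10 min after reagent addition.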
FLuc counter: counter-screen for miR-21 project: firefly luciferase inhibitors or activators. purified FLuc, Km substrates, luminescence inhibition. Potency, µM (doses to about 57.5 µM), without a hit: at the top dose activity change, negative = inhibition, actives largely listed as inhibitors. actives 6.9% (n = 360,000);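 further: plate controls were vehicle for no effect and reference inhibitor for full effect; nearly all actives have a fitted effect of over 55% in size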
Target sequence (P08659 whole entry, looked up): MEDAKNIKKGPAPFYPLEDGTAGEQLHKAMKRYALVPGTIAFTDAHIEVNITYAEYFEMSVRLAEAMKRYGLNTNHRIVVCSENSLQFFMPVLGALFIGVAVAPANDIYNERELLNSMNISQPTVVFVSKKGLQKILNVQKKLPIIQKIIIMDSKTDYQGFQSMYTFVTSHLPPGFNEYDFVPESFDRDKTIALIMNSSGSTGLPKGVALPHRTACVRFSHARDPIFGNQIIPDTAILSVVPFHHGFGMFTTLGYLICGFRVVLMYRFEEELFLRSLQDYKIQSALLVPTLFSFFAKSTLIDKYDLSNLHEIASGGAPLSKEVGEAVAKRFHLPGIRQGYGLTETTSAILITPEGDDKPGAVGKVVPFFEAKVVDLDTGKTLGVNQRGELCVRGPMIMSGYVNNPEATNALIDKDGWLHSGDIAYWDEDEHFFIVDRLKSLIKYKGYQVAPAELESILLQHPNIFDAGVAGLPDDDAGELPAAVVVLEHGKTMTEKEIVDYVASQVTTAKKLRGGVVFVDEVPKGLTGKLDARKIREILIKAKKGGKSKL
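Purified P. pyralis luciferase, 10 nM final, with Km-level 10 uM D-luciferin and 10 uM ATP in 50 mM Tris acetate pH 7.5, 10 mM Mg acetate, 0.01% Tween-20, 0.05% BSA; 6-point qHTS titration about 60 µM downward; luminescence read.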
ELG1 DNA repair: inhibitors of ELG1-dependent DNA repair in HEK293T cells | Potency, µM (top dose mostly 46.1 µM), for inactives: at the top dose activity change, negative = inhibition, most hits filed as inhibitors | actives 2.3% (n = 330,000) | AID 504467 | HEK293T ELG1-luciferase reporter, luminescence, 16 h; DNA damage induced by 5-fluorouridine; further: on the % scale 0 is the no-effect control and ±100 the full control effect; nearly all actives have a fitted effect of over 55% in size
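HEK293T cells expressing luciferase-tagged ELG1 (2,000/well) received 5-Fluorouridine plus compound or DMSO for 16 hr at 37 °C. Luciferase was read by ONE-Glo luminescence after 30 min at room temperature.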
ELG1 genotoxic: inducers of genotoxicity in HEK293T ELG1-luciferase cells; HEK293T ELG1-luciferase reporter, luminescence, 16 h; Potency, µM (doses to about 46 µM), for inactives: at the highest dose activity change, positive = activation, hits mostly activators; actives 1.3% (n = 330,000); AID 504466; further: % of control where 0% means no effect; nearly all actives have a fitted effect of over 60% in size
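Genotoxicity was scored as increased ELG1-luciferase reporter signal, measured by ONE-Glo luminescence (30 min, room temperature). Compound or vehicle exposure of the HEK293T reporter cells lasted 16 hr at 37°C.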
An asterisk follows results filed as active; ? = inconclusive; · = no result given; [ ] = remark or other dose. In the library only some 9.2% were active in any assay of this set; here they are far more common. The call rests on the fitted dose curve; in most records, active means well fitted curve in the direction sought with a large enough effect; inconclusive means small, poorly fitted or top-dose-only effect, or another doubt; inactive means no such curve, though single readings can be large; an effect the other way counts as inactive or inconclusive. Potency means the concentration at half of the fitted maximal effect.

SMILES	SMN2 splice enh	NPC1 promoter act	Rab9 prom act	FLuc counter	ELG1 DNA repair	ELG1 genotoxic
C[C@]12c3[nH]c4ccc(Cl)cc4c3CCN1C(=O)[C@@H](CC(=O)NCc1cccc(C(F)(F)F)c1)C[C@@H]2C(=O)N1CCOCC1	·	·	·	·	23µM*	-10%
COC(=O)C1=C(C(=O)OC)[C@@H]2Nc3ccccc3[C@@]23C[C@@H](C(=O)OC)N(C(=O)COCc2ccccc2)C3=N1	-14%[9.22 µM]	·	·	·	·	·
c1ccc(Cn2c(-c3ccco3)nc3nc4ccccc4nc32)cc1	16µM*	3.5µM*	3.2µM*	2.7µM*	?	?
CCOCC(=O)Nc1nc2ccccc2s1	14µM*	3.2µM*	?	24µM*	?	?
Cc1ccc(Cn2cccc(NC(=O)c3ccco3)c2=O)cc1	-6%	28%	?	15µM*	?	19%
OCCNc1nc2nonc2nc1NCCO	11%	-4%	-5%	-1%	1%	7%
CCOc1ccc2nc(NC(=O)CSc3cn[nH]n3)sc2c1	·	2.8µM*	4.5µM*	2.7µM*	?	4.6µM*
CC(=O)c1c(C)[nH]c(C(=O)Nc2nccs2)c1C	13µM*	?	2.8µM*	24µM*	?	?
COC(=O)c1cc(-c2ccc(C)cc2)n[nH]1	·	16%	?	24µM*	?	?
Cc1cc(CN(C)C(=O)c2cc(COc3ccc(C)c(C)c3)on2)on1	·	2.5µM*	1.4µM*	12µM*	?	16µM*
CS(=O)(=O)c1ccc2nc(NC(=O)CS(=O)(=O)Cc3ccccc3)sc2c1	-6%	1%	11%	17µM*	12%	1%
O=C(c1cnccn1)N1CCC[C@@]2(CCN(Cc3nccs3)C2)C1	-4%	·	·	·	·	·
O=C1Nc2ccccc2N(O)N1c1ccc(S(=O)(=O)N2CCOCC2)cc1	0%[1.84 µM]	-3%	-2%	-3%	5%	0%
O=C(Nc1ccc(C(F)(F)F)cc1)c1ccccc1	·	2.8µM*	2.5µM*	?	?	18%
CNc1snc(C)c1C(=O)OCC(=O)Nc1ccc(C)cc1F	·	0%	-2%	10%	13µM*	-8%
O=C(NC1CCCC1)c1ccc(CN2CCOCC2)cc1	-1%	9%	16%	-5%	?	12%
Nc1cccc(-c2ccc(CO)o2)c1	·	0%	0%	17µM*	?	8%
CC1CCCCC1NC(=O)C1CCN(S(=O)(=O)c2cccc3nonc23)CC1 (configuration not stated)	·	1%	-2%	0%	0%	-2%
O=C(Nc1cccc(Cl)c1)OCc1cncs1	-23%	13%	24%	-18%	18%	3%
CC(C)C(=O)Nc1cccc(-c2nc3ncccc3o2)c1	·	-8%	21%	-21%	14%	5%
Brc1ccc2[nH]c3c(N4CCc5ccccc5C4)ncnc3c2c1	-25%	0%	-11%	-18%	?	?
CN(C)c1ccc(/C=C2\SC(=S)N(Nc3ncc(C(F)(F)F)cc3Cl)C2=O)cc1	7%	5%	-2%	9.5µM*	16%	0%
OCc1cnc(SCc2cccc(F)c2)n1Cc1ccc(F)cc1	·	·	·	4%	·	·
COc1cccc(CNC(=O)C2CCN(S(=O)(=O)c3ccc4c(c3)CC(C)N4C(C)=O)CC2)c1 (configuration not stated)	·	-1%	0%	0%	-17%	-4%
CCOC(=O)[C@H]1[C@H]2COc3ccc(Cl)cc3[C@@H]2N2C(=O)CN(Cc3ccco3)C(=O)[C@@]12C	·	0%	-3%	0%	5%	1%
SMILES	SMN2 splice enh	NPC1 promoter act	Rab9 prom act	FLuc counter	ELG1 DNA repair	ELG1 genotoxic
CCOC(=O)N/C(N)=N/c1nc2ccccc2s1	11µM*	1.6µM*	3.2µM*	5.4µM*	?	4.1µM*
COc1ccc(N2CCN(CCCn3c(=S)[nH]c4ncccc4c3=O)CC2)cc1	?	9%	-1%	0%	?	3%
COc1cccc(CNc2cnc3ccccc3c2)c1O	3.5µM*	1.6µM*	1.8µM*	2.4µM*	?	12µM*
NC(=O)Nc1ccc2c(c1)OCCO2	17%	19%	30%	21µM*	?	?
CCn1c2ccccc2c2cc(CN3CCN(Cc4ccc(Br)cc4)CC3)ccc21	-15%	·	·	-6%	·	·
COc1ccc(C)cc1C(=O)CCC(=O)N1CCN(c2ccccc2F)CC1	·	1%	0%	-9%	-11%	-6%
COc1cc(-n2c(C)nc3cccnc32)c(Cl)cc1C(=O)O	·	14%	18%	-1%	?	7%
O=C(O)CCCCCCCCc1cn(CCc2c[nH]c3ccccc23)nn1	·	1%	-1%	-1%	1%	1%
CN1CCN(c2ccc(-c3ccc4ccccc4n3)cc2)CC1	-65%	-34%	-39%	0.12µM*	?	-16%
CCC(=O)CCC(=O)c1ccc2ccccc2c1	14µM*	?	?	15µM*	?	?
COc1ccc2cc3c(N)nn(C(=O)c4cccc([N+](=O)[O-])c4)c3nc2c1	-35%	12%	6%	4%	2.3µM*	-9%
COC(=O)c1c(NC(=O)CN(C)CC(=O)Nc2ccc(C)cc2)sc2c1CCC(C)C2 (configuration not stated)	·	-4%	-2%	-10%	?	0%
COc1cc(-c2noc(C)c2/C=C/c2ccc(C(=O)O)cc2)cc(OC)c1OC	·	-2%	5%	-6%	-5%	3%
CC(=O)c1cccc(Nc2cc(C)nc3nc(Cc4ccccc4)nn23)c1	15%	·	·	3%	·	·
COc1ccc(N(C(=O)c2cnccn2)C(C(=O)NC2CCCCC2)c2cc(OC)c(OC)c(OC)c2)cc1 (configuration not stated)	·	-7%	-1%	0%	14%	-1%
Cc1cc(C(=O)CN2C(=O)CCC2=O)c(C)n1Cc1ccccc1	-43%	-6%	1%	?	?	?
C#CCOc1ccc(/C=C2/C(=O)N(c3cccc(C(=O)O)c3)N=C2C)cc1OC	·	-1%	-1%	12µM*	?	10%
COc1cccc(C2C(C(=O)c3cc4ccccc4o3)=C(O)C(=O)N2CCN2CCOCC2)c1 (configuration not stated)	·	6%	4%	0%	11%	2%
CC(=O)Nc1ccc(NCc2nnc3n2CCCCC3)cc1	·	·	·	1%	·	·
CCn1cc2nc(SCc3cccc(C(F)(F)F)c3)n(Cc3ccc(C)cc3)c(=O)c2n1	·	·	·	-4%	·	·
